# Measured values reported in PMC5515408, “Sequence-specific DNA binding by MYC/MAX to low-affinity non-E-box motifs”.
# In all, about 5,000 sequences were measured (“log2 normalized fluorescence”: median about 0.089, highest 2% from about 0.81 on). The list comes from a sample in which the highest values are over-represented; it also holds similar and randomly drawn sequences.
# Target: MYC (p64);MAX (p21), in MYC:MAX (human;human, UniProt P01106-1;P61244-2 1-439;1-151, |)
# Assay: protein-binding microarray (anti-MAX antibody); PBM: 15 mM Tris-HCl pH 7.5, 100 mM KCl, 0.075% NP40, 7.5 mM beta-mercaptoethanol, 375 ng/ul BSA, 8 ng/ul poly(dA-dT):(dA-dT), 550 ng complex, 60 min, room tempe; high values mean tight binding
# Details: protein: recombinant;recombinant; tags: 6xHis;6xHis; copies: 1;1; label: 3' end of printed strand (linker) attached to glass slide; dsDNA, one strand shown
# How it was run: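 A custom Agilent glass array held ~5000 unique 12-nt sequences in triplicate spots, made double-stranded by primer extension. His-tagged human MYC:MAX or MAX:MAX dimers (550 ng, produced in E. coli) were applied for 60 min at room temperature in Tris-KCl buffer, pH 7.5, with NP40, BSA and poly(dA-dT) competitor. Anti-MAX and secondary antibodies detected bound protein, with scanning at 543 nm, and binding is given as log2 normalized fluorescence.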
# Chain of MYC (p64);MAX (p21), in MYC:MAX (P01106 16-454, chain 1 of 2): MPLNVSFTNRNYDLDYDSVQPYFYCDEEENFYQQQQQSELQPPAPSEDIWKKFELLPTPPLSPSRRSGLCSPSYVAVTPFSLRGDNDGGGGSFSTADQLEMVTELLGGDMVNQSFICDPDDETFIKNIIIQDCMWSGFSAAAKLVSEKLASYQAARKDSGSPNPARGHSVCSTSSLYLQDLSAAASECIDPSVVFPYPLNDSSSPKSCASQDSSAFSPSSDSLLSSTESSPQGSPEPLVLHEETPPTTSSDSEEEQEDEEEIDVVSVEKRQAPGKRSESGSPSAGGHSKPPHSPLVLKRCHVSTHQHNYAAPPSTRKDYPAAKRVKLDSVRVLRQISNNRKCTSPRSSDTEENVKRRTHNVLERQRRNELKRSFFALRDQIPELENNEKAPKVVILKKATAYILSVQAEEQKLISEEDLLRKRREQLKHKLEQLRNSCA
# Chain of MYC (p64);MAX (p21), in MYC:MAX (P61244 other isoform, or with tags, fused parts or gaps |, chain 2 of 2): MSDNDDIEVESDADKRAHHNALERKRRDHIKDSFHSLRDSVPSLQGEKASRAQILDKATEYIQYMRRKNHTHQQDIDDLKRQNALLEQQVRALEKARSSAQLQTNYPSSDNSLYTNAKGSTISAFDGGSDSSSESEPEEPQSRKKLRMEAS
row,Sequence,binding signal
1,CCGGCCGACACGTTGTATTAATAGCTAAGATTACTATATCGACG,0.656 log2 normalized fluorescence
2,CCGGCGATCACGTGGTATTAATAGCTAAGATTACTATATCGACG,0.946 log2 normalized fluorescence
3,CCGGCGCACACGTGGTATTAATAGCTAAGATTACTATATCGACG,0.906 log2 normalized fluorescence
4,CCGGCTGAAACGTTGTATTAATAGCTAAGATTACTATATCGACG,0.435 log2 normalized fluorescence
5,CCGGCTGAACGCTAGTATTAATAGCTAAGATTACTATATCGACG,0.178 log2 normalized fluorescence
6,CCGGCTGAGTGATCGTATTAATAGCTAAGATTACTATATCGACG,0.194 log2 normalized fluorescence
7,CCGGCTGAGTGAGGGTATTAATAGCTAAGATTACTATATCGACG,0.097 log2 normalized fluorescence
8,CCGGCGGGCACGTGGTATTAATAGCTAAGATTACTATATCGACG,0.738 log2 normalized fluorescence
9,CCGGCTGAGCACACGTATTAATAGCTAAGATTACTATATCGACG,0.338 log2 normalized fluorescence
10,CCGGCTTACACGTGCTATTAATAGCTAAGATTACTATATCGACG,1.02 log2 normalized fluorescence
11,CCGGCTGAACGTGAGTATTAATAGCTAAGATTACTATATCGACG,0.437 log2 normalized fluorescence
12,CCGGCTGCCACGTGCTTTTAATAGCTAAGATTACTATATCGACG,0.652 log2 normalized fluorescence
13,CCGGCTGAACATACGTATTAATAGCTAAGATTACTATATCGACG,0.202 log2 normalized fluorescence
14,CCGGCTAACACGCGGTATTAATAGCTAAGATTACTATATCGACG,0.819 log2 normalized fluorescence
15,CCGGCTGAATACCTGTATTAATAGCTAAGATTACTATATCGACG,0.159 log2 normalized fluorescence
16,CCGGCTGATGGTCCGTATTAATAGCTAAGATTACTATATCGACG,0.278 log2 normalized fluorescence
17,CCGGCGCCCACGTGGTATTAATAGCTAAGATTACTATATCGACG,0.862 log2 normalized fluorescence
18,CCGGCTGACACGTGGCATTAATAGCTAAGATTACTATATCGACG,0.835 log2 normalized fluorescence
19,CCGGCTAACACGTGGAATTAATAGCTAAGATTACTATATCGACG,0.812 log2 normalized fluorescence
20,CCGGCGAACACGTGGTATTAATAGCTAAGATTACTATATCGACG,0.76 log2 normalized fluorescence
21,CCGGCAGACACGTGATATTAATAGCTAAGATTACTATATCGACG,0.851 log2 normalized fluorescence
22,CCGGCTGACACGCGGTCTTAATAGCTAAGATTACTATATCGACG,1.03 log2 normalized fluorescence

row,Sequence,binding signal
1,CCGGCTGACACGTGTAGTTAATAGCTAAGATTACTATATCGACG,0.834 log2 normalized fluorescence
2,CCGGCCGACACATGGTTTTAATAGCTAAGATTACTATATCGACG,0.635 log2 normalized fluorescence
3,CCGGCTGGCACCTGGCATTAATAGCTAAGATTACTATATCGACG,0.319 log2 normalized fluorescence
4,CCGGCTCACACGGGTTATTAATAGCTAAGATTACTATATCGACG,0.461 log2 normalized fluorescence
5,CCGGCCGTCACGTGGTTTTAATAGCTAAGATTACTATATCGACG,0.74 log2 normalized fluorescence
6,CCGGCTGGCACGAGGTTTTAATAGCTAAGATTACTATATCGACG,0.697 log2 normalized fluorescence
7,CCGGCTGAGTACGGGTATTAATAGCTAAGATTACTATATCGACG,-0.0173 log2 normalized fluorescence
8,CCGGCTGGCACGTGCTATTAATAGCTAAGATTACTATATCGACG,0.722 log2 normalized fluorescence
9,CCGGCTGACTCCAAGTATTAATAGCTAAGATTACTATATCGACG,0.0835 log2 normalized fluorescence
10,CCGGCTGAACCGCGGTATTAATAGCTAAGATTACTATATCGACG,0.103 log2 normalized fluorescence
11,CCGGCTGAGGTTTGGTATTAATAGCTAAGATTACTATATCGACG,-0.0536 log2 normalized fluorescence
12,CCGGCATACACTTGGTATTAATAGCTAAGATTACTATATCGACG,0.425 log2 normalized fluorescence
13,CCGGCTGACTAGTAGTATTAATAGCTAAGATTACTATATCGACG,-0.00827 log2 normalized fluorescence
14,CCGGCAGACACGTGGTCTTAATAGCTAAGATTACTATATCGACG,0.904 log2 normalized fluorescence
15,CCGGCTGACACGCGGTATTAATAGCTAAGATTACTATATCGACG,0.487 log2 normalized fluorescence
16,CCGGCGTTCACGTGGTATTAATAGCTAAGATTACTATATCGACG,0.664 log2 normalized fluorescence
17,CCGGCTGAATTACTGTATTAATAGCTAAGATTACTATATCGACG,0.0701 log2 normalized fluorescence
18,CCGGCTGCCACGTAGTGTTAATAGCTAAGATTACTATATCGACG,0.23 log2 normalized fluorescence
19,CCGGCTGAAAAGCGGTATTAATAGCTAAGATTACTATATCGACG,0.0993 log2 normalized fluorescence
20,CCGGCTGGGGCGTGGTATTAATAGCTAAGATTACTATATCGACG,0.471 log2 normalized fluorescence
21,CCGGCTGACACGTGCACTTAATAGCTAAGATTACTATATCGACG,0.88 log2 normalized fluorescence
22,CCGGCTGATACACGGTATTAATAGCTAAGATTACTATATCGACG,0.262 log2 normalized fluorescence

row,Sequence,binding signal
1,CCGGCGGTCACGTGGTATTAATAGCTAAGATTACTATATCGACG,0.805 log2 normalized fluorescence
2,CCGGCTGAAACCAAGTATTAATAGCTAAGATTACTATATCGACG,0.0737 log2 normalized fluorescence
3,CCGGCTGAAAAAGGGTATTAATAGCTAAGATTACTATATCGACG,-0.0246 log2 normalized fluorescence
4,CCGGCTGAACGCGTGTATTAATAGCTAAGATTACTATATCGACG,0.587 log2 normalized fluorescence
5,CCGGCACTCACGTGGTATTAATAGCTAAGATTACTATATCGACG,0.862 log2 normalized fluorescence
6,CCGGCTGACACGTGTCGTTAATAGCTAAGATTACTATATCGACG,0.947 log2 normalized fluorescence
7,CCGGCTGATTTAATGTATTAATAGCTAAGATTACTATATCGACG,0.0643 log2 normalized fluorescence
8,CCGGCTAACACATGGTATTAATAGCTAAGATTACTATATCGACG,0.6 log2 normalized fluorescence
9,CCGGCGAGCACGTGGTATTAATAGCTAAGATTACTATATCGACG,0.525 log2 normalized fluorescence
10,CCGGCTGACGCGTGATATTAATAGCTAAGATTACTATATCGACG,0.675 log2 normalized fluorescence
11,CCGGCTGAAGAGCTGTATTAATAGCTAAGATTACTATATCGACG,0.00393 log2 normalized fluorescence
12,CCGGCCGACACGGCGTATTAATAGCTAAGATTACTATATCGACG,0.161 log2 normalized fluorescence
13,CCGGCCCGCACGTGGTATTAATAGCTAAGATTACTATATCGACG,0.749 log2 normalized fluorescence
14,CCGGCTGATACAGTGTATTAATAGCTAAGATTACTATATCGACG,0.0568 log2 normalized fluorescence
15,CCGGCTGAACACGTGTATTAATAGCTAAGATTACTATATCGACG,0.823 log2 normalized fluorescence
16,CCGGCTGAAATCGCGTATTAATAGCTAAGATTACTATATCGACG,0.18 log2 normalized fluorescence
17,CCGGCTGAGGGACGGTATTAATAGCTAAGATTACTATATCGACG,0.0602 log2 normalized fluorescence
18,CCGGCTAACACGTGGTATTAATAGCTAAGATTACTATATCGACG,0.946 log2 normalized fluorescence
19,CCGGCAGACACGTGGTATTAATAGCTAAGATTACTATATCGACG,0.798 log2 normalized fluorescence
20,CCGGCTCACACGTGGGCTTAATAGCTAAGATTACTATATCGACG,0.832 log2 normalized fluorescence
21,CCGGCTGTCAAGTGGCATTAATAGCTAAGATTACTATATCGACG,0.1 log2 normalized fluorescence
22,CCGGCTGACACGGCGTATTAATAGCTAAGATTACTATATCGACG,0.188 log2 normalized fluorescence

row,Sequence,binding signal
1,CCGGCTGAGGGGGAGTATTAATAGCTAAGATTACTATATCGACG,0.823 log2 normalized fluorescence
2,CCGGCTGAGCGCAGGTATTAATAGCTAAGATTACTATATCGACG,0.113 log2 normalized fluorescence
3,CCGGCTGAGGTGACGTATTAATAGCTAAGATTACTATATCGACG,0.0346 log2 normalized fluorescence
4,CCGGCTGAAGATGTGTATTAATAGCTAAGATTACTATATCGACG,0.0913 log2 normalized fluorescence
5,CCGGCTGAAACTGAGTATTAATAGCTAAGATTACTATATCGACG,0.00205 log2 normalized fluorescence
6,CCGGCTGACCACCCGTATTAATAGCTAAGATTACTATATCGACG,0.348 log2 normalized fluorescence
7,CCGGCTGACACGTGCGATTAATAGCTAAGATTACTATATCGACG,0.786 log2 normalized fluorescence
8,CCGGCTGCCACGTGGTGTTAATAGCTAAGATTACTATATCGACG,0.763 log2 normalized fluorescence
9,CCGGCTGAGAGGCCGTATTAATAGCTAAGATTACTATATCGACG,0.0066 log2 normalized fluorescence
10,CCGGCTAATACGTGGTGTTAATAGCTAAGATTACTATATCGACG,0.417 log2 normalized fluorescence
11,CCGGCTGACACGTGCTGTTAATAGCTAAGATTACTATATCGACG,0.743 log2 normalized fluorescence
12,CCGGCTGGCACGTGGTGTTAATAGCTAAGATTACTATATCGACG,0.954 log2 normalized fluorescence
13,CCGGCTGAACCGATGTATTAATAGCTAAGATTACTATATCGACG,0.0618 log2 normalized fluorescence
14,CCGGCTGAACAAGTGTATTAATAGCTAAGATTACTATATCGACG,0.224 log2 normalized fluorescence
15,CCGGCTGACGTTTGGTATTAATAGCTAAGATTACTATATCGACG,0.243 log2 normalized fluorescence
16,CCGGCTTACACATGCTATTAATAGCTAAGATTACTATATCGACG,0.812 log2 normalized fluorescence
17,CCGGCTGATACTTGGTTTTAATAGCTAAGATTACTATATCGACG,0.0375 log2 normalized fluorescence
18,CCGGCCCACACGTGGTATTAATAGCTAAGATTACTATATCGACG,0.945 log2 normalized fluorescence
19,CCGGCTGAGGCCCCGTATTAATAGCTAAGATTACTATATCGACG,0.00137 log2 normalized fluorescence
20,CCGGCTGTCACGTGTTCTTAATAGCTAAGATTACTATATCGACG,0.848 log2 normalized fluorescence
21,CCGGCTGAGTAGTGGTATTAATAGCTAAGATTACTATATCGACG,0.0775 log2 normalized fluorescence
22,CCGGCTGACGTTTTGTATTAATAGCTAAGATTACTATATCGACG,-0.0354 log2 normalized fluorescence

row,Sequence,binding signal
1,CCGGCTTACACGTGATATTAATAGCTAAGATTACTATATCGACG,0.75 log2 normalized fluorescence
2,CCGGCTGACCCTTGATATTAATAGCTAAGATTACTATATCGACG,0.0562 log2 normalized fluorescence
3,CCGGCTGAGTCCGCGTATTAATAGCTAAGATTACTATATCGACG,0.0725 log2 normalized fluorescence
4,CCGGCTGACACGTAGTGTTAATAGCTAAGATTACTATATCGACG,0.396 log2 normalized fluorescence
5,CCGGCGCTCACGTGGTATTAATAGCTAAGATTACTATATCGACG,0.815 log2 normalized fluorescence
6,CCGGCTGATGATGCGTATTAATAGCTAAGATTACTATATCGACG,0.112 log2 normalized fluorescence
7,CCGGCTGAAGGGGGGTATTAATAGCTAAGATTACTATATCGACG,0.855 log2 normalized fluorescence
8,CCGGCAAATACGTGGTATTAATAGCTAAGATTACTATATCGACG,0.556 log2 normalized fluorescence
9,CCGGCTGACACGTGATCTTAATAGCTAAGATTACTATATCGACG,0.744 log2 normalized fluorescence
10,CCGGCTGAGTGAGTGTATTAATAGCTAAGATTACTATATCGACG,0.08 log2 normalized fluorescence
11,CCGGCGGACAGGTGGGATTAATAGCTAAGATTACTATATCGACG,0.375 log2 normalized fluorescence
12,CCGGCCGCCACGTGGTCTTAATAGCTAAGATTACTATATCGACG,0.884 log2 normalized fluorescence
13,CCGGCTGAAGACCAGTATTAATAGCTAAGATTACTATATCGACG,0.106 log2 normalized fluorescence
14,CCGGCTGACCGGGTGTATTAATAGCTAAGATTACTATATCGACG,0.119 log2 normalized fluorescence
15,CCGGCTGACACGTGGACTTAATAGCTAAGATTACTATATCGACG,0.734 log2 normalized fluorescence
16,CCGGCTGACGACAGGTATTAATAGCTAAGATTACTATATCGACG,0.106 log2 normalized fluorescence
17,CCGGCTGACGACAAGTATTAATAGCTAAGATTACTATATCGACG,0.0769 log2 normalized fluorescence
18,CCGGCTGAGTGTTAGTATTAATAGCTAAGATTACTATATCGACG,0.177 log2 normalized fluorescence
